Inconclusive results are not listed. Active and inactive are the calls of the source. Calls come from the whole dose curve; as a rule, active = well fitted inhibition curve with a large enough effect; inconclusive = small, poorly fitted or top-dose-only effect; inactive = flat fitted curve, though single readings scatter. *1 amine or outer side, *2 acyl side, *3 side chain or, on linkers, in order; H or OH if unused. Where a SMILES comes first, the peptide text is derived from it. [ ]: non-standard residue; d: D form. X4 = CC(C)=CCc1cc(C(O)C(N[*:1])C(=O)[*:2])ccc1O

The assay has as its system NIH3T3. In words: qHTS assay to identify novel small-molecules to repurpose for Merkel cell carcinoma treatment (AID 1296009). Note: nearly all actives have a fitted effect of over 60% in size. Conditions: MCC and control cell lines, CellTiter-Glo viability, 72 h; at 44.8 µM (top of the series) unless noted. In short, it runs like this: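 CellTiter-Glo luminescence after 72 hr compound exposure at 37 degree celsius gave cell viability. Libraries NPC and MIPE were run as 8- and 11-point dose responses; RLUs normalized to DMSO (negative) and no-cell (cytotoxicity) controls.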
In general terms: Quantitative high-throughput screening tests each substance at several concentrations.
On to `CN(C)CC1CCOC1(c1ccccc1)c1ccccc1` (stereo not given), for which the outcome was “inactive [at 17.4 µM]”. As to `O=C(OC1C=C(CO)C2C(OC3OC(CO)C(O)C(O)C3O)OC=CC12)c1ccc(O)cc1` (stereo not given), the outcome was “inactive [at 17.4 µM]”. As for `CC(C)=CCc1cc(C(O)C2NC(=O)CNC(=O)C(Cc3c[nH]c4ccccc34)NC(=O)C3CCCN3C(=O)CNC(=O)C(C(C)C)NC(=O)CNC2=O)ccc1O` (stereo not given) (cyclo(G[X4]GVGPW); configuration not given here), the entry is “inactive [at 9.27 µM]”; as for `COc1ccc(CCO[C@@H]2CCCC[C@H]2N2CC[C@@H](O)C2)cc1OC`, “inactive”; as for `COC(=O)C1=CO[C@@H](O[C@@H]2O[C@H](CO)[C@@H](O)[C@H](O)[C@H]2O)[C@@H]2C(COC(C)=O)=C[C@H](O)[C@H]12`, “inactive [at 17.4 µM]”.

Turning to `CC1(C)CCC[C@@]2(C)C1[C@H](OC(=O)/C=C/C=C/C(=O)O)C=C1COC(=O)[C@@]12O` (stereo not given in full), the call was inactive. To `CO/N=C(/C(=O)N[C@@H]1C(=O)N2C(C(=O)O)=C(Cn3ccc(=N)n3CCO)CS[C@H]12)c1csc(N)n1` belongs “inactive”; to `CC(C)=CCC[C@](C)(O)[C@H]1CC[C@]2(C)[C@@H]1[C@H](O)CC1[C@@]3(C)CC[C@H](O)C(C)(C)[C@@H]3[C@@H](O[C@@H]3O[C@H](CO)[C@@H](O)[C@H](O)[C@H]3O[C@@H]3O[C@H](CO)[C@@H](O)[C@H](O)[C@H]3O)C[C@]12C` (stereo not given in full), “inactive [at 17.4 µM]”. To `C[C@@H]1O[C@@H](O[C@H]2[C@H](OC(=O)[C@]34CCC(C)(C)C[C@H]3C3=CCC5[C@@]6(C)C[C@H](O)[C@H](O[C@@H]7O[C@H](CO)[C@@H](O)[C@H](O)[C@H]7O)[C@@](C)(CO)C6[C@H](O)C[C@@]5(C)[C@]3(C)CC4)OC[C@H](O)[C@@H]2O)[C@H](O)[C@H](O)[C@H]1O[C@@H]1OC[C@@H](O)[C@H](O[C@@H]2OC[C@](O)(CO)[C@H]2O)[C@H]1O` (stereo not given in full) belongs “inactive [at 9.27 µM]”; to `CC(=O)OC1C(O)CC2(C)C(CCC(C)C23Cc2c(O)cc(CO)c(C=O)c2O3)C1(C)C` (stereo not given), “inactive [at 17.4 µM]”; to `C/C(=C\CCC(C)CCO)C(=O)OC1(C)CCC2C(C(=O)O)=COC(OC3OC(CO)C(O)C(O)C3O)C21` (stereo not given), “inactive; activator [at 17.4 µM]”. To `NC1(C(=O)NC(CCO)c2ccc(Cl)cc2)CCN(c2ncnc3[nH]ccc23)CC1` (stereo not given) belongs “inactive”. As for `CCC(C)/C=C(C)/C=C/c1cc2c(cn1)C(=O)C(C)(OC(C)=O)C(O)=C2Cl` (stereo not given), the result was inactive. On to `O=S(=O)(Nc1ccccn1)c1ccc(N=Cc2c(O)[nH]c3ccc4ncsc4c23)cc1`, for which the outcome was “inactive [at 9.27 µM]”. As for `CC(O)/C=C/C1(O)C(C)C(O[C@@H]2O[C@H](CO)[C@@H](O)[C@H](O)[C@H]2O)C(O)CC1(C)C` (stereo not given in full), the entry is “inactive [at 17.4 µM]”. As for `COC(=O)C12CCC(C)C(C)C1C1=CCC3C4(C)CCC(OC(C)=O)C(C)(C)C4CCC3(C)C1(C)CC2` (stereo not given), the entry is “inactive [at 17.4 µM]”; as for `C=C1C(=O)O[C@H](CCC)[C@H]1C(=O)O`, “inactive”. As for `CCOc1cc(CC(=O)NC(CC(C)C)c2ccccc2N2CCCCC2)ccc1C(=O)O` (stereo not given), the entry is “inactive”. As for `COC1=CC(=O)CC(C)C12Oc1cc(OC)cc(O)c1C2=O` (stereo not given), the outcome was inactive. To `O=C1CCC(=O)N(O)CCCCCNC(=O)CCC(=O)N(O)CCOCCNC(=O)CCC(=O)N(O)CCCCCN1` belongs “inactive [at 17.4 µM]”.

For `C=C(C)C1CCC2(C(=O)O[C@@H]3O[C@H](CO[C@@H]4O[C@H](CO)[C@@H](O)[C@H](O)[C@H]4O)[C@@H](O)[C@H](O[C@@H]4O[C@@H](C)[C@H](O)[C@@H](O)[C@H]4O)[C@H]3O)CCC3(C(=O)O)C(CCC4C5(C)CCC(O)C(C)(C)C5CCC43C)C12` (stereo not given in full), the outcome was “inactive [at 9.27 µM]”.

For the compound `CC(NC(=O)C(O)C(C)C)C(=O)NC1C(=O)N(C)CCc2ccccc21` (stereo not given), the compound was classed as inactive.

`CNC(C)C(=O)NC(C(=O)N1CCCC1c1nc(C(=O)c2ccc(F)cc2)cs1)C1CCCCC1` (stereo not given): the call was inactive. As for `CC(=O)O[C@@H]1[C@H](O)[C@@H](O[C@@H]2O[C@@H](C)[C@H](O[C@@H]3OC[C@@H](O)[C@H](O[C@@H]4OC[C@@H](O)[C@H](O)[C@H]4O)[C@H]3O)[C@@H](O[C@@H]3O[C@H](CO)[C@@H](O)[C@H](O)[C@H]3O)[C@H]2O)[C@H](OC(=O)[C@]23CCC(C)(C)C[C@H]2C2=CCC4[C@@]5(C)CC[C@H](O[C@@H]6O[C@H](C(=O)O)[C@@H](O)[C@H](O[C@@H]7OC[C@@H](O)[C@H](O)[C@H]7O)[C@H]6O[C@@H]6O[C@H](CO)[C@H](O)[C@H](O)[C@H]6O)[C@@](C)(C=O)C5CC[C@@]4(C)[C@]2(C)CC3)O[C@@H]1C` (stereo not given in full), the entry is “inactive [at 4.96 µM]”. As for `CCN(Cc1cccnc1)C(=O)CN(c1ccc(OC)nc1)S(=O)(=O)c1ccccc1C`, the entry is “inactive”; as for `COc1ccc(CN2C(=O)C(=O)c3cc(S(=O)(=O)N4CCC[C@H]4COc4cccnc4)ccc32)cc1`, “inactive”; as for `CC1=CC(=O)[C@]2(O[C@@H]3O[C@@H](C)[C@H](O)[C@@H](O)[C@H]3OC(=O)/C=C/c3ccccc3)C=CO[C@@H](O[C@@H]3O[C@H](CO)[C@@H](O)[C@H](O)[C@H]3O)[C@H]12`, “inactive [at 17.4 µM]”. To `O=C(O)c1ccccc1NC(=O)N1CCC(c2ccccc2C(F)(F)F)CC1` belongs “inactive”. As to `Nc1nc2c(ncn2[C@@H]2O[C@H](CO)[C@@H](O)[C@H]2O)c(=O)[nH]1`, the compound was called inactive. As for `C[C@]12C[C@@H](O)[C@@H]3C[C@@]1(O[C@@H]1O[C@H](CO)[C@@H](O)[C@H](O)[C@H]1O)[C@]3(COC(=O)c1ccccc1)C(=O)O2`, the entry is “inactive [at 17.4 µM]”.

These data come from PubChem BioAssay (NCATS).
